# Rows were chosen to be rich in hits. Some 3% of all compounds tested hit in one or more screens of this group.
# Peg3 prom inh-1: Peg3 promoter-driven luciferase inhibitors, primary screen, cell-based, HeLa, luciferase luminescence; inhibition, % at 20 µM; HeLa PEG-Prom luciferase reporter, overnight; actives 1.7% (n = 360,000); AID 588405, 2011;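 active means inhibition of at least 50% at 20 µM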
# ABHD5 PLIN5 PPI: ABHD5-PLIN5 interaction inhibitors, primary screen, cell lysate, split luciferase complementation, luminescence. Perilipin-5 (Homo sapiens) + 1-acylglycerol-3-phosphate O-acyltransferase ABHD5 (Homo …. Split G. princeps luciferase complementation, 4 h. inhibition, % at 4 µM. actives 0.78% (n = 360,000);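 active means inhibition above the mean inhibition across every tested compound plus 3 SD, cut at about 22% in these data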;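 further: 0% = DMSO only wells and the 100% control is not disclosed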
# Target sequence (Q00G26 whole entry, looked up): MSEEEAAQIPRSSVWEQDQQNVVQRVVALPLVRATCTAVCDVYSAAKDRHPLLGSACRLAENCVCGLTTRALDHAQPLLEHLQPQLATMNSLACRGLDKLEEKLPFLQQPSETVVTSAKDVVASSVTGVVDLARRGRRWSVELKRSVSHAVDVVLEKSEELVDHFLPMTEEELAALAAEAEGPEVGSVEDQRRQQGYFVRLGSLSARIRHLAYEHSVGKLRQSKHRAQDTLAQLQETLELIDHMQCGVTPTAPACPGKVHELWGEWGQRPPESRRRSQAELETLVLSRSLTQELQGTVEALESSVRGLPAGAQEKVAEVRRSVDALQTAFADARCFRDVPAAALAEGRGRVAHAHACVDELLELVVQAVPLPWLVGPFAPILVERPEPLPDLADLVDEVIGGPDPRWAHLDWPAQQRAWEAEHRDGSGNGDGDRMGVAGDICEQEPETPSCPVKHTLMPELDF
# Target sequence (Q8WTS1 whole entry, looked up): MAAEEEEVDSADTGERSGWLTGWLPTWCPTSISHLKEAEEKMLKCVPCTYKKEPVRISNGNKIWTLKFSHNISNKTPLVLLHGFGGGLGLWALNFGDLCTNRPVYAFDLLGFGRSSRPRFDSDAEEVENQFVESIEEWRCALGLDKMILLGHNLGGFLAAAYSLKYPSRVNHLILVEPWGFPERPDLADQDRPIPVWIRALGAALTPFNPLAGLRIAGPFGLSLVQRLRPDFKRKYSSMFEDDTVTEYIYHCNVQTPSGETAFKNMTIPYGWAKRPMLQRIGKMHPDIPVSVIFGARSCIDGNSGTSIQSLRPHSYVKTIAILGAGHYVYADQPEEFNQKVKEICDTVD
# EWS-Fli inh: EWS/Fli-driven NR0B1 reporter inhibitors, primary screen, A673 cells, NR0B1 luciferase, luminescence, MLPCN library | viability-normalised | actives 0.67% (n = 350,000) | inhibition, % at 12.6 µM;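 active means mean inhibition of at least 50% after viability correction, with every replicate also passing that limit; inconclusive means mean reaches 50% but only one of two replicates passes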;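 further: firefly luciferase signal divided by Alamar Blue viability fluorescence both relative to DMSO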
# PAX8 inh HTS: inhibitors of PAX8-driven TPO luciferase reporter, primary screen, RMG-I cells, single concentration; SteadyGlo, 24 h; inhibition, % at 12.6 µM; actives 1.2% (n = 360,000);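 active means mean replicate inhibition at least 60% with every replicate also reaching 60%; inconclusive means only one of the two criteria is met; inactive means mean below 60% and not all replicates reaching 60%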;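 further: luciferase light reporting Pax8 driven TPO promoter activity; plate controls were median of neutral control wells for no effect and mitoxantrone controls for full effect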
# TRPM1 prom inh: inhibitors of MITF-dependent TRPM1 promoter reporter, primary screen, cell-based, SK-MEL-5, single point, luciferase; SK-MEL-5 TRPM1 promoter luciferase, 24 h; actives 0.83% (n = 330,000); inhibition, % at 12.5 µM;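 active means mean inhibition across replicates of 60% or more, whatever share of single replicates reaches that level; inconclusive means some that reach 60%, reason not given; inactive means mean inhibition across replicates below 60%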
# Shn3 3UTR inh: reduction of Shn3 3'UTR firefly luciferase signal, primary screen, Schnurri-3 inhibitor project, cell-based, Clone20 osteoblasts, set 2; Clone20 osteoblast Shn3 3'UTR firefly luciferase, 24 h; inhibition, % at 12.5 µM; actives 0.52% (n = 360,000); AID 588674, 2011;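 active means mean inhibition of at least 75% with every replicate also reaching 75%; inconclusive means mean inhibition at least 75% but some replicate below; inactive means mean inhibition below 75%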;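 further: 0% = median of neutral control wells and 100% = pilot-screen positive control compound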
# Peg3 prom inh-2: Peg3 promoter reporter inhibitors, retest, confirmation, cell-based, HeLa, luciferase reporter, single concentration; actives 84% (n = 1,300); inhibition, % at 20 µM; AID 602417, 2012; shares compounds with Peg3 prom inh-1; HeLa PEG-Prom luciferase reporter, luminescence, overnight;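 active means at 20 µM dose, 40% or more inhibition averaged across four replicates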
# ABHD5-PLIN5 conf: ABHD5-PLIN5 interaction inhibitors, confirmation, biochemical, luminescence | shares compounds with ABHD5 PLIN5 PPI | inhibition, % at 4 µM | actives 67% (n = 2,200); in the data active means inhibition above about 23%;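 further: 0% = DMSO vehicle wells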
# HNF4 split-luc: HNF4 dimerization inhibitors, counter-screen for ABHD5-PLIN5 interaction inhibitor project, biochemical, split-luciferase complementation, luminescence; inhibition, % at 4 µM; shares compounds with ABHD5 PLIN5 PPI; actives 77% (n = 2,200); AID 651674, 2012;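 active means mean inhibition across replicate wells exceeding the computed hit threshold, cut at about 13% in these data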;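 further: light from luciferase halves that rejoin when HNF4 fusion proteins dimerize; 0% = DMSO only wells and the 100% control is not given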
# DNA binder FP: DNA binders by acridine orange displacement, dose response, counter-screen for EWS/Fli inhibitor project, biochemical, fluorescence polarization, cherry-pick; shares compounds with EWS-Fli inh; salmon sperm DNA acridine orange fluorescence polarization; AC35, µM (titrated, usually from 68 µM), without a hit: top-dose activity change, negative = DNA binding; actives 2% (n = 640);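 active means fitted curve reaches a 35% signal fall AC35 below twice the sample's top valid tested dose, actives reach about 48 µM in these data; inactive means the rest, including activity in the rising direction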;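 further: lower polarization ratio signals compound binding to DNA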
# An asterisk follows results filed as active; u = inconclusive; x = no result given.
SMILES,Peg3 prom inh-1,ABHD5 PLIN5 PPI,EWS-Fli inh,PAX8 inh HTS,TRPM1 prom inh,Shn3 3UTR inh,Peg3 prom inh-2,ABHD5-PLIN5 conf,HNF4 split-luc,others
COc1ccc(-n2cc(CNC3CCN(C)CC3)c(-c3cccc(F)c3)n2)cc1,52*,32*,13,-2,-1,-1,60*,19,11,
C(=NNc1ccc2ccccc2n1)c1ccccn1,76*,-3,84*,102*,x,92*,78*,x,x,DNA binder FP=3%
C/C(=N\OCc1cccc(C(=O)O)c1)c1ccc(Cl)cc1,55*,-8,84*,81*,x,37,36,x,x,DNA binder FP=-14%
CNC[C@H]1Oc2ccc(NC(=O)c3ccncc3)cc2CC(=O)N([C@H](C)CO)C[C@H]1C,x,x,-3,-8,x,x,x,x,x,
CCOc1cc(CNCCO)cc(Br)c1OCc1ccccc1Cl,106*,28*,x,x,47,53,74*,12,0,
Cc1noc(C)c1S(=O)(=O)Nc1ccc2c(c1)C(=O)N([C@@H](C)CO)C[C@@H](C)[C@H](CN(C)Cc1ccc(C(=O)O)cc1)OCCCC[C@H](C)O2,x,x,-5,-7,x,x,x,x,x,
COCC(=O)N1CC2(CCN(C(=O)c3cccnc3)CC2)c2c([nH]c3cc(OC)ccc23)[C@H]1CO,x,x,-7,x,x,x,x,x,x,
N#C[C@H]1[C@H](c2ccccc2)[C@H](CO)N1S(=O)(=O)c1ccc(-c2ccccc2)cc1,x,x,4,-10,x,x,x,x,x,
O=[N+]([O-])c1ccc(S(=O)(=O)c2ccccc2)nc1,97*,54*,58*,109*,94*,93*,97*,57*,109*,
COc1ccc(OC(=O)N2CCOCC2)cc1,-28,1,-21,0,-5,-25,x,x,x,
O=C(/C=C/c1cc(Br)ccc1O)c1ccco1,107*,82*,59*,13,51,12,99*,98*,97*,DNA binder FP=-17%
C[C@@H]1CN([C@H](C)CO)C(=O)c2cc(NS(=O)(=O)c3cn(C)cn3)ccc2O[C@H]1CN(C)Cc1ccc(Cl)c(Cl)c1,x,x,-3,2,x,x,x,x,x,
O=C(N[C@@H]1CC[C@H](CCNC(=O)C2CCC2)O[C@@H]1CO)c1ccncc1,x,x,3,-6,x,x,x,x,x,
Cc1noc(C)c1NC(=O)N(C)C[C@@H]1Oc2ccc(NS(=O)(=O)c3c(C)noc3C)cc2CC(=O)N([C@H](C)CO)C[C@H]1C,x,x,-7,-12,x,x,x,x,x,
CNC(=O)c1c(NC(=O)c2ccc(S(=O)(=O)N3CCCCC3)cc2)sc2c1CCN(C(C)C)C2,-9,10,6,x,-11,7,x,x,x,
CN(CC(=O)Nc1ccccc1Cl)C(=O)COC(=O)c1ccc(Cl)nc1,3,-2,-1,-12,-3,-3,x,x,x,
CCc1ccc(/C=C2\SC(=S)N(CCCC(=O)NC3=NCCS3)C2=O)cc1,72*,9,77*,13,x,49,71*,x,x,DNA binder FP=1%
O=C1/C(=C/c2ccccc2)CCc2ccc(Cl)nc21,76*,76*,-5,1,36,-25,11,91*,74*,
COc1ccc(C2NCCc3c2[nH]c2ccccc32)cc1COc1ccc(F)cc1 (stereo not given),97*,29*,78*,22,22,-28,98*,16,18*,
O=C(C[C@H]1C[C@@H]2c3cc(NC(=O)Nc4ccccc4)ccc3O[C@@H]2[C@H](CO)O1)NCCN1CCCCC1,x,x,-1,-5,x,x,x,x,x,
COC(=O)C[C@@H]1C[C@H]2c3cc(NS(=O)(=O)c4ccccc4)ccc3O[C@H]2[C@H](CO)O1,x,x,3,9,x,x,x,x,x,
C[C@@H]1CN([C@@H](C)CO)S(=O)(=O)c2ccc(-c3cccc(C#N)c3)cc2O[C@H]1CN(C)Cc1ccccn1,x,x,29,18,x,x,x,x,x,
C[C@@H]1CN([C@H](C)CO)S(=O)(=O)c2ccc(-c3ccccc3)cc2O[C@@H]1CN(C)Cc1ccccn1,x,x,0,x,x,x,x,x,x,
CC1=NOC(=O)/C1=C\c1ccc(-c2ccccc2Br)o1,93*,43*,u,u,89*,91*,99*,93*,95*,
CCSc1nc2ccccc2n1C(=O)/C=C\c1ccc(OC)c(OC)c1,106*,40*,x,70*,69*,-15,94*,77*,60*,
SMILES,Peg3 prom inh-1,ABHD5 PLIN5 PPI,EWS-Fli inh,PAX8 inh HTS,TRPM1 prom inh,Shn3 3UTR inh,Peg3 prom inh-2,ABHD5-PLIN5 conf,HNF4 split-luc,others
CCCCC1C(=O)N(c2ccccc2)N(c2ccc(O)cc2)C1=O (stereo not given),101*,97*,46,27,96*,80,74*,82*,100*,
CN(C)CCCNC(=O)C[C@@H]1CC[C@@H]2[C@H](COc3ccc(NC(=O)NC4CCCC4)cc3C(=O)N2C)O1,x,x,-34,-56,x,x,x,x,x,
CCN1CCN(Cc2c(O)ccc3c2O/C(=C\C=C\c2ccccc2)C3=O)CC1,108*,34*,9,50,57,0,77*,23*,19*,
CN(C)CCNC(=O)/C(=C/c1ccc(-c2ccc(Cl)cc2)o1)NC(=O)c1ccccc1,100*,25*,x,11,66*,-1,97*,13,4,
CCN1CCN(c2ncnc3scc(-c4ccc(OC)cc4)c23)CC1,-2,4,0,5,-1,25,x,x,x,
CCCC(=O)NC(c1cccc([N+](=O)[O-])c1)c1ccc2cccnc2c1O (stereo not given),58*,29*,11,78*,x,87*,66*,26*,0,
C#CCOCCOCCOCCNc1nc(N2CCN(C(=O)[C@H]([C@@H](C)CC)n3cc(CCCN=C(N)N)nn3)CC2)nc(N2CCN(C(=O)[C@H](CCCCN)n3cc(CCC(=O)O)nn3)CC2)n1,5,-6,-11,-20,-8,-12,x,x,x,
CCc1ccc(/C=C2\SC(=S)N(CCCC(=O)Nc3cc(C)on3)C2=O)cc1,72*,-4,83*,35,x,65,66*,x,x,DNA binder FP=-2%
C[C@@H]1CCCCO[C@@H](CN(C)C(=O)Cc2ccccc2)[C@H](C)CN([C@@H](C)CO)C(=O)c2cc(NS(=O)(=O)c3ccc(Cl)cc3)ccc2O1,x,x,4,-15,x,x,x,x,x,
COc1ccc(-c2cnc3c(NC=O)cc(-c4ccc(S(C)(=O)=O)cc4)cn23)cc1OC,31,9,6,22,x,11,x,x,x,

# High-throughput results: PubChem BioAssay, several laboratories
